Source: PubChem BioAssay (NCATS)
Records with an inconclusive call do not appear. Values without a mark were called inactive. The source made the active and inactive calls. Calls come from the whole dose curve; as a rule, active = well fitted cell-killing curve with a large enough effect; inconclusive = small, poorly fitted or top-dose-only effect, or effect the other way; inactive = no such curve, though single readings can be large or run the other way.

Assay: Quantitative High-Throughput drug screen in 47 multiple myeloma cell lines against the NCATS MIPE library collection: U266_ATCC cell viability assay (AID 1919864); note: nearly all actives have a fitted effect of over 35% in size
Details: U266 myeloma viability, CellTiter-Glo ATP luminescence, 48 h; series mostly up to 45.8 µM
Description: PI: Beverly A. Mock Ph.D.
Laboratory of Cancer Biology and Genetics,
Center for Cancer Research, National Cancer Institute,
National Institute of Health, Bethesda, Maryland
Drug resistance and disease progression are common in multiple myeloma (MM) patients, underscoring the need for new therapeutic combinations. […] We hypothesized that effective combinations would reduce MYC expression and enhance p16 activity. […] These preclinical data identify potentially useful drug combinations for evaluation in drug-resistant MM and reveal potential mechanisms of combined drug sensitivity.
Described herein is the primary MIPE qHTS used to cherrypick compounds. Validated compounds were then further tested for potential synergistic activiy.
[1] Peat TJ, Gaikwad SM, Dubois W, Gyabaah-Kessie N, Zhang S, Gorjifard S, Phyo Z, Andres M, Hughitt VK, Simpson RM, Miller MA, Girvin AT, Taylor A, Williams D, D'Antonio N, Zhang Y, Rajagopalan A, Flietner E, Wilson K, Zhang X, Shinn P, Klumpp-Thomas C, McKnight C, Itkin Z, Chen L, Kazandijian D, Zhang J, Michalowski AM, Simmons JK, Keats J, Thomas CJ, Mock BA. Drug combinations identified by high-throughput screening promote cell cycle transition and upregulate Smad pathways in myeloma. Cancer Lett. 2023 Aug 1;568:216284. doi: 10.1016/j.canlet.2023.216284. Epub 2023 Jun 24. PMID: 37356470; PMCID: PMC10408729.
SEQUENCE No. (e.g., 1, 2, 3, etc.); […] (e.g., Cells, Incubation, Reagent, etc.); VALUE and DESCRIPTION.
1; Cells; 5 uL; white, solid bottom 1536-well Greiner assay plate.
2; Compounds; 23 nL; Kalypsis pin tool (Wako USA) equipped with a 1536-well pin head to transfer to the assay plates.
3; Incubation; 48 hours; 37C incubation.
4; Reagent;5uL; CellTiter Glo (Promega).
5; Detector; 425V; Luminescence; Viewlux PerkinElmer.
NOTES (numbers refer to Sequence numbers above)
1. The cell-based screening methods employed in this study were like those previously published. Briefly, the corresponding myeloma cell lines were screened in 1,536-well plates with 500 cells, 5-uL per well for inhibition of cell viability (assessed by measuring ATP levels with CellTiterGlo).
2. NCATS MIPE 4.0 library of approved and investigational drugs were added using the Kalypsis pin tool. Wells treated with DMSO only for 100% viability and media only for 0% viability were used as controls.
3. The assay plates were covered and incubated for 48 hours in a 37C, 5% CO2 incubator with controlled humidity.
4. After 48 hours, CellTilter-GloTM luminescent substrate mix (Promega) reagent was added to the assay plate and plates we incubated for 5 min at room temperature.
5. Signal was measured as median relative luminescence units on a ViewLux (PerkinElmer) multiplate reader.
[1] Heske CM, Davis MI, Baumgart JT, Wilson K, Gormally MV, Chen L, Zhang X, Ceribelli M, Duveau DY, Guha R, Ferrer M, Arnaldez FI, Ji J, Tran HL, Zhang Y, Mendoza A, Helman LJ, Thomas CJ. Matrix Screen Identifies Synergistic Combination of PARP Inhibitors and Nicotinamide Phosphoribosyltransferase (NAMPT) Inhibitors in Ewing Sarcoma. Clin Cancer Res. 2017 Dec 1;23(23):7301-7311. doi: 10.1158/1078-0432.CCR-17-1121. Epub 2017 Sep 12. PMID: 28899971; PMCID: PMC6636827.
Potency is the fitted concentration of half-maximal effect.

Compound | Potency | viability (% of DMSO control)
c1coc(CNc2ncnc3nc[nH]c23)c1 | inactive | 
CN(C)CCN1C(=O)c2cccc3cc(N)cc(c23)C1=O | 18.7 µM (active) | 
C=C1C(=O)O[C@H]2[C@@H]1CCC(C)=CCC[C@@]1(C)O[C@@H]21 | 6.62 µM (active) | 
COc1cc(C[C@@H](CO)[C@H](CO)Cc2ccc(O)c(OC)c2)ccc1O | 0.469 µM (active) | 
C#C[C@]1(O)CC[C@@H]2[C@@H]3CCc4cc(O)ccc4[C@H]3CC[C@@]21C | 14.8 µM (active) | 
Nc1ncn([C@@H]2O[C@H](CO)[C@@H](O)[C@@H]2O)c(=O)n1 | 10.5 µM (active) | 
OCCNC1CCCc2c1[nH]c1ccc(-c3ccccc3)cc21 (stereo not given) | 20.9 µM (active) | 
O=C(C=CC=Cc1ccc2c(c1)OCO2)N1CCCCC1 | inactive | 
COc1ccc(CCC(=O)c2c(O)cc(O[C@@H]3O[C@H](CO)[C@@H](O)[C@H](O)[C@@H]3O[C@@H]3O[C@@H](C)[C@H](O)[C@@H](O)[C@@H]3O)cc2O)cc1O | 8.33 µM (active) | 
CC(C)n1cnc2c(NCCc3ccc(O)cc3)nc(-c3csc4ccccc34)nc21 | 2.35 µM (active) | 
CC(O)(C#Cc1ccc2c(c1)N(c1nc(N)ncc1Cl)CC2)c1nccs1 (stereo not given) | 16.6 µM (active) | 
C#CCC(Cc1cnc2nc(N)nc(N)c2n1)c1ccc(C(=O)N[C@@H](CCC(=O)O)C(=O)O)cc1 (stereo not given in full) | 0.372 µM (active) | 
Cc1cnn(C)c1C(=O)Nc1cc(Nc2ccc3c(C=Cc4ccccn4)n[nH]c3c2)ccc1F | 20.9 µM (active) | 
c1ccc(CNc2nc(NCc3ccccc3)c3ccccc3n2)cc1 | 14.8 µM (active) | 
C[C@@H](NCc1cc2ccccc2[nH]1)c1cccc2ccccc12 | inactive | 
CCC(C(=O)O)C1CCC(C)C(C(C)C(O)C(C)C(=O)C(CC)C2OC3(C=CC(O)[C@@]4(CC[C@](C)(C5CC[C@@](O)(CC)C(C)O5)O4)O3)C(C)CC2C)O1 (stereo not given in full) | 5.26 µM (active) | 
O=C(CCCCCCC(=O)Nc1cccnc1)NO | 4.69 µM (active) | 
CN1CCCN(C(=O)c2cccc(-c3ccc(C=C4C(=O)Nc5ccc(Cl)cc54)o3)c2)CC1 | 18.7 µM (active) | 
CN(CC(=O)N(Cc1ccc(C2CCCCC2)cc1)c1ccc(C(=O)O)c(O)c1)S(=O)(=O)c1c(F)c(F)c(F)c(F)c1F | 13.2 µM (active) | 
Cn1cnc(=N)c2[nH]cnc21 | 0.235 µM (active) | 

Compound | Potency | viability (% of DMSO control)
C[C@H]1COc2c(N3CCN(C)CC3)c(F)cc3c(=O)c(C(=O)O)cn1c23 | inactive | 
Cc1cc(Nc2ncc3c(n2)N(C)C(=O)N(c2cc(NC(=O)c4cccc(C(F)(F)F)c4)ccc2C)C3)n(C)n1 | 1.32 µM (active) | 
COc1ccc(C[C@@H](C)[C@@H](C)Cc2ccc(OC)c(OC)c2)cc1OC | 0.935 µM (active) | 
CCCCCCCCCCCC(CC1OC(=O)C1CCCCCC)OC(=O)C(CC(C)C)NC=O (stereo not given) | inactive | 
C[C@H](NCc1ccc2c(c1)nc(NC(=O)c1ccc(-c3cn[nH]c3)s1)n2CCc1ccccc1)C(C)(C)C | 1.48 µM (active) | 
COc1ccc(S(=O)(=O)Nc2cc(-c3c(O)ccc4ccccc34)c(O)c3ccccc23)cc1 | 2.35 µM (active) | 
COc1cc(C)c(C=CC(C)=CC=CC(C)=CC(=O)O)c(C)c1C | inactive | 
CCOC(=O)N1CCN([N+]([O-])=NOc2ccc([N+](=O)[O-])cc2[N+](=O)[O-])CC1 | 2.64 µM (active) | 
COc1cccc2c1C(=O)c1c(O)c3c(c(O)c1C2=O)C[C@@](O)(C(C)=O)C[C@H]3O[C@H]1C[C@H](N)[C@H](O)[C@H](C)O1 | 0.166 µM (active) | 
C=CC(=O)Nc1ccc2ncnc(Nc3ccc(OCc4cccc(F)c4)c(Cl)c3)c2c1 | 14.8 µM (active) | 
CNC(=O)c1cccc(-c2ccc3c(N4CCOC[C@H]4C)nc(N4CCOC[C@H]4C)nc3n2)c1 | 0.469 µM (active) | 
CCCCC(=O)O[C@]1(C(=O)CO)[C@@H](C)C[C@H]2[C@@H]3CCC4=CC(=O)C=C[C@]4(C)[C@@]3(F)[C@@H](O)C[C@@]21C | inactive | 
CNC(=O)c1ccc(Nc2cc(Nc3ccccc3S(=O)(=O)C(C)C)c3cc[nH]c3n2)nc1 | 1.48 µM (active) | 
CC(C)N1[N]C(=C2C=c3cc(O)ccc3=N2)c2c(N)ncnc21 | 4.18 µM (active) | 
CC(C)(C)[C@H](NC(=O)c1ccc(N)c(Cl)c1)C(=O)N1CCC[C@@H]1C(=O)N[C@H](C#N)CC(=O)O |  | 129% [at 3.51 µM]
CC(=O)SCC(Cc1ccccc1)C(=O)NCC(=O)OCc1ccccc1 (stereo not given) | 1.32 µM (active) | 
Cc1cc(-c2nnc3n2CCCCC3)c(C)n1-c1ccccc1 | inactive | 
COc1cccc2c1C(=O)c1c(O)c3c(c(O)c1C2=O)C[C@@](O)(C(=O)CO)C[C@@H]3O[C@H]1C[C@H](N)[C@H](OC2CCCCO2)[C@H](C)O1 (stereo not given in full) | 2.35 µM (active) | 
O=C(O)CCCCCC(=O)NN=C1CCCC1 | inactive | 
COc1cc(CCc2cc(NC(=O)c3ccc(N4C[C@@H](C)N[C@@H](C)C4)cc3)n[nH]2)cc(OC)c1 | 20.9 µM (active) | 
